# Data from the supplement of paper PMC11417369.
# Whole data set: some 25,000 sequences, median “ln(normalized median fluorescence intensity)” near 7.1, cut for the highest 2% near 10. The list comes from a sample in which the highest values are over-represented; it also holds similar and randomly drawn sequences.
# System: PfSIP2 AP2 domain 1 (GST-tagged)
# Test: gcPBM binding intensity (ln(normalized median fluorescence intensity)); higher = stronger DNA binding
# Method in brief: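 The binding buffer was 1× PBS containing 1% milk, 0.2 mg/ml BSA, 0.5% salmon testes DNA and 0.03% Triton X-100. In it, GST-tagged P. falciparum DNA-binding domains expressed in E. coli were applied for 1 h to an Agilent 4 × 180k array of primer-extended double-stranded 36-bp intergenic genomic probes plus negative controls. Binding intensity, read with Alexa488 anti-GST antibody and a 488 nm scan, is the highest Masliner-normalised natural-log median intensity across replicate spots of either probe orientation.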
row,Sequence,gcPBM binding intensity (ln)
1,ATAACATACATAACAACACACAATATTTATAGGTAT [CACACA_site6243],7.12
2,ATTATATATATATTATGTACATATATTGAAGTGGAT [XGTACX_site5916],7.56
3,TCAAATATTCATAAATGTACATTTATTTTTCTCCTT [XGTACX_site5827],6.74
4,TATACCTTAATATACACACATACATATATATATATA [CACACA_site1339],9.12
5,ATATTAACTATCATAACACACACAGTAGACATATTT [CACACA_site6941],6.99
6,ATATATTTTTATGTAGTGCATTTAAATAATAAATGC,8.42
7,TATTTTATCATTTGCACACGCACACCGACATAAAAA [CACACA_site4348],7.71
8,ATATTTTATAATTTTACACACCATATAAAATAATTC [CACACA_site2797],7.16
9,AAAATTTCTTTTTTTTGTACATATATAATAATATAT [XGTACX_site7107],6.92
10,GAAAGGACAAGAATAGTGCACATGCAATGTTATTTT [GTGCAC_site9985],9.8
11,ATACAGTTGCATATGGTGCACGAATAATACACCTAT,11.3
12,AAAATCTAATATAATGCACACATAAAAAAAAAATCA [CACACA_site8871],7.17
13,TTTATGAAACAGTGCACACATAAAAATATATACATA [CACACA_site2992],11
14,TTTTTTATTTTGTGCACACACATAAAAATATATATA [CACACA_site761],9.42
15,ATTTCCCCAACGTGGGTGCATATATTTATGTGTGAA [GTGCAC_site9439],11.1
16,AAATAAATAAATAGAGTGCATATATATATATATTTT,8.61
17,TTTTTTTTGATTTGTTTGCACTTATTTCCACAATAA,8.23
18,TATATATATATATGTGCACACATAATAAAAAAAAAA [CACACA_site3830],9.64
19,TATAAATATACAAACACACATACAAACATATATATA [CACACA_site1120],7.27
20,ATTCGTCACATTTTTTGATATATATATATATATATA [CACACA_negctrl_site1785],9.68
21,AAAATTTATAGTATGGTGCATAAAAATATATATATA,10.3
22,TTTATATGTATTAAGTGTACACATATAATGTGTTTG [XGTACX_site6629],7.29
23,AATAAATTCATGATAGTGCAAAAATTATTTTTGTTA,8.49
24,AATATAAAAAGGCACACACACAAAAAAAAAAAAAAA [CACACA_site896],7.13

row,Sequence,gcPBM binding intensity (ln)
1,TTTTTTATTAAATATATATAATAATAATAATTTGTA [CACACA_negctrl_site1719],6.88
2,AGAAATGAAATATACACACATACATATATACATATA [CACACA_site4033],7.21
3,TCTTAAAATATATAGGTGCAAAAAAAAAAAAAAAAA,10.6
4,ATGTTAATTAATGAGGTGCATTGAATATTTCAATAA,10.6
5,ATATATATTATCATTGTGCACTTATTTATATACCTT,10.5
6,GCATATTTTATAATTTTACACACCATATAAAATAAT [CACACA_site8904],7.2
7,TTTTGTTATTTTGAAGTGCACTTTCCACTTAATATA,11
8,TACAACAATTTTTGCACACACCAAAACATAAAATAA [CACACA_site4964],7.52
9,ACACACAATACAAAAGTGCATATAATAATTAATCAT,8.76
10,TTTATTTTTTACCAAGTGCAATATATTATAATAATA,7.77
11,AGAGACACTTTTTATTGTACAAGAGGAGGTTACCTT [XGTACX_site8768],6.61
12,GCCAATAAAGATGTGGTGCATTATATATATATATAT,10.6
13,TTTATAAAGGGAAAGGTGCAAAAGGTGAAAGTTTTA,10.8
14,TACATATATATTTGTTCACACACACCCAAAAAAAAA [CACACA_site8788],7.01
15,CATATATGGTTATATACATGCACCATTATATTATTA [TGCATGCA_site520],10.3
16,ATGAATAAATAGGTCACACACAAATATATATAAATA [CACACA_site2416],6.98
17,GTCAAATTTTTGTGCACACATATATAGTTATTATTA [CACACA_site2241],10
18,TAATCATAACTTGATACGCACACGTTATATAAATAA [CACACA_site1579],7.02
19,TCTTTCAATATTAATGCATGTTAATAATAAATTTTA [TGCATGCA_site448],6.89
20,TAAATTGGTGCAAAGTGTACATATATATCTTTCCTA [XGTACX_site5458],11.4
21,TTTTTTTTTTTTTTGGTGCAGTTCACATATTATATA [GTGCAC_site9996],9.48
22,TTATTTTATTTTTTTGTGCACATATATATTTATAAA [GTGCAC_site9615],9.43
23,GTATATAAATAAATAGTGCATTATTAAAAATAATGT,9.36
24,ATAATATATGTATGTATGCACTTTTATTATTTTTTT,8.01
